PubChem BioAssay (NCATS)
Records with an inconclusive call do not appear. Calls of active or inactive are those of the source. Unless noted, calls follow the shape of the dose curve; as a rule, active = well fitted curve in the direction sought with a large enough effect; inconclusive = small, poorly fitted or top-dose-only effect, or another doubt; inactive = no such curve, though single readings can be large; an effect the other way counts as inactive or inconclusive.

Tests used:
[1] = Validation of Assay for Modulators of Lamin A Splicing (AID 1459; active = well fitted curve in the direction sought with a large enough effect in the signal ratio; the % refers to the signal ratio;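 also: cells exposed to compound for two days before reading; 0% is about no effect; ratio rise marks activators and ratio drop marks inhibitors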)
Procedure, shortened: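 HeLa S3 lamin A-EGFP/DsRed2 stable clone, 600 cells/well, Opti-MEM 2% FBS; compounds by pin tool; 48 hrs, 37 °C/5% CO2; Acumen 488 nm scan, objects 10-100 um; GFP/RFP intensity ratio.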

[2] = molecular target: DNA repair nuclease/redox regulator APEX1 (Homo sapiens) (UniProt P27695); assay: qHTS Validation Assay for Inhibitors of the Human Apurinic/apyrimidinic Endonuclease 1 (APE1) (AID 1705;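 also: TAMRA fluorescence gain over two minutes as APE1 cuts a quenched THF abasic duplex; % is scaled to controls: 0 for no effect and ±100 for the full control effect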)
Procedure, shortened: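 qHTS, 1536-well. APE1 + cpd 15 min RT → 50 nM TAMRA/BHQ-2 THF-abasic dsDNA substrate → kinetic fluorescence, 3 reads/60 s; delta(read3−read1) = reaction progress. No-enzyme buffer = negative control.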

[3] = Counterscreen for APE1 Inhibitors: Fluorescent Dye Displacement Validation Assay (AID 1707);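 also: plate controls were ThO with dsDNA and no compound for no effect and ThO without dsDNA for full effect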
Procedure, shortened: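 Counterscreen flags promiscuous DNA binders: compounds displacing ThO from duplex DNA (abasic THF site, 50 nM) reduce 540 nm emission (480 nm excitation). ThO 250 nM final; Tris-HCl pH 7.5 with NaCl, MgCl2 and Tween-20.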

[4] = molecular target: Endonuclease 4 (Escherichia coli (strain K12)) (UniProt P0A6C1); assay: Counterscreen for APE1 Inhibitors: qHTS Validation Assay for Inhibitors of Endonuclease IV (AID 1708); also: % is scaled to controls: 0 for no effect and ±100 for the full control effect
Procedure, shortened: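 Incision of a double-stranded 50 nM TAMRA/BHQ-2 abasic substrate was followed kinetically (525/598 nm, reads every 60 s) after 15 min enzyme–compound preincubation with 2 nM EndoIV in pH 7.5 Tris buffer with MgCl2, DTT and Tween-20; concentration-response format.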

[5] = qHTS for differential inhibitors of proliferation of Plasmodium falciparum line 3D7 (AID 1876); also: potency is read from the fitted curve at half-maximal effect
[6] = qHTS for differential inhibitors of proliferation of Plasmodium falciparum line W2 (AID 1883); conditions: Potency: Plasmodium falciparum W2 proliferation inhibition;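 also: potency is read from the fitted curve at half-maximal effect; parasites grown with compound for 72 h before lysis and staining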
[7] = qHTS Assay for Modulators of Human Peripheral Myelin Protein 22 (PMP22) Expression/Activity (AID 1967; active = well fitted curve in the direction sought with a large enough effect in the signal ratio; the % refers to the signal ratio;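 also: 0% = untreated cells and 100% end not stated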)
Procedure, shortened: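 Luminescence ratio of Pmp22 promoter-driven green luciferase to EF-alpha-driven red luciferase, in engineered mouse MSC80 Schwann cells, served as read-out. Compounds were incubated 24h; untreated cells defined 0% Activity; curves were classified by r2, magnitude and activity.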

[8] = molecular target: Ferritin light chain (Equus caballus) (UniProt P02791); assay: qHTS Validation Assay for Identification of Novel General Anesthetics (AID 2323); also: % is scaled to controls: 0 for no effect and ±100 for the full control effect
Procedure, shortened: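 Fluorescence at 535 nm (excitation 380 nm) reported loss of 1-AMA binding to horse-spleen apoferritin (10 uM) in PBS with 50% saturated 1-aminoanthracene, after 10 min room-temperature incubation with compound; values from Hill fits of normalized response.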

[9] = molecular target: ATP-dependent DNA helicase Q1 (Homo sapiens) (UniProt P46063); assay: qHTS Validation Assay for Inhibitors of RecQ-Like Dna Helicase 1 (RECQ1) (AID 2353);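 also: plate controls were DMSO vehicle for no effect and enzyme-free control for full effect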
Procedure, shortened: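 RECQ1T1 50 nM; forked duplex (20 bp + 30-nt ss tails) 200 nM, ATP 2 mM final; pH 8.0, 2 mM MgCl2, 2.5 ug/ml poly(dI-dC); 15 min compound preincubation; discontinuous kinetic read over 2 h at RT.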

[10] = Validation screen for small molecules that induce DNA re-replication in MCF 10A normal breast cells (AID 463097); also: 0% is about no effect; nearly all actives have a fitted effect of over 60% in size
Procedure, shortened: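 Image-based qHTS: normal breast cells are incubated with compound for 48 hr, stained with Hoechst, and scanned for total nuclear fluorescence. Compounds raising the fraction of nuclei with elevated DNA content count as re-replication inducers.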

[11] = Quantitative high throughput screen for delayed death inhibitors of the malarial parasite plastid, 96 hour incubation (AID 488745);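 also: luciferase-expressing P. falciparum in erythrocytes at 2% hematocrit and 0.1% parasitemia; % is scaled to controls: 0 for no effect and ±100 for the full control effect; nearly all actives have a fitted effect of over 70% in size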
Procedure, shortened: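 Readout is firefly luciferase luminescence from an integrated reporter in P. falciparum; lower signal marks inhibited growth. Cultures at 2% hematocrit and 0.1% parasitemia were treated with compound across two generations (96 h, 37 C, 5% CO2).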

[12] = Quantitative high throughput screen for delayed death inhibitors of the malarial parasite plastid, 48 hour incubation (AID 488752); also: % is scaled to controls: 0 for no effect and ±100 for the full control effect; nearly all actives have a fitted effect of over 65% in size
Procedure, shortened: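 First, compound was pinned into RPMI 1640 medium containing 0.5% Albumax. Next, reporter-parasite-infected erythrocytes were added to 2% hematocrit and 0.1% parasitemia. After 48 h at 37 C under 5% CO2, luciferase detection reagent was added and luminescence read.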

[13] = molecular target: M-phase phosphoprotein 8 (Homo sapiens) (UniProt Q99549); assay: qHTS Validation Assay for Inhibitors for MPP8 Chromodomain Interactions with Methylated Histone Tails (AID 488949);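 also: 50 nM MPP8 with 50 nM peptide preformed then compounds added for 30 min; AlphaScreen signal from MPP8 chromodomain bound to biotinylated H3K9me3 peptide; top concentration of the series differs between compounds; % is scaled to controls: 0 for no effect and ±100 for the full control effect; nearly all actives have a fitted effect of over 55% in size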
Procedure, shortened: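 50 nM MPP8 + 50 nM b-H3K9me3 peptide, PBS pH 7.4/0.01% Tween-20, 30 min RT; + cpd 30 min RT; + AlphaScreen donor/Ni-chelate acceptor beads 10 ug/mL final, 30 min dark; luminescence read.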

[14] = molecular target: Transient receptor potential cation channel subfamily V member 1 (Homo sapiens) (UniProt Q8NER1); assay: HTS Assay for Compounds that Act as Enhancers of the Vanilloid Receptor 1 (AID 488979); also: 0% is about no effect
Procedure, shortened: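 Calcium influx kinetics via Fluo-8 (480/520 nm) in TRPV1-expressing cells, 2000/well cultured overnight at 35.5C. Compound-alone read 3 min (agonist phase), followed by EC20 capsaicin challenge for 2 min (enhancer phase).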

[15] = molecular target: Thyrotropin receptor (Homo sapiens) (UniProt P16473); assay: qHTS Assay for Antagonists of the Thyroid Stimulating Hormone Receptor (AID 488980); also: 0% is about no effect
Procedure, shortened: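 Readout is cAMP by HTRF competition between cellular cAMP and cAMP-d2 for a cryptate-labelled antibody. Antagonism was assessed in TSHR-transfected HEK293 cells stimulated with 4 nM TSH (EC80, final) in the presence of RO 20-1724.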

[16] = molecular target: ATP-dependent 6-phosphofructokinase (Trypanosoma brucei brucei) (UniProt O15648); assay: qHTS Assay to Find Inhibitors of T. brucei phosphofructokinase: hit validation (AID 492961);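 also: luminescence reports ADP formed as PFK phosphorylates fructose-6-phosphate with ATP; % is scaled to controls: 0 for no effect and ±100 for the full control effect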
Procedure, shortened: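 ADP-Glo luminescence read-out of ADP formed by 1.25 nM PFK from 0.1 mM ATP and 0.5 mM F6P (TEA pH 8.0, 45 min, RT). Compounds titrated; activity normalized to no-enzyme and full-enzyme controls.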

[17] = molecular target: Thyrotropin-releasing hormone receptor (Homo sapiens) (UniProt P34981); assay: qHTS for Small Molecule Agonists and Allosteric Enhancers of Human TRH Receptor: Validation Screen for Agonists (AID 493127;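 active = calcium activation more than 3 SD above the typical response in the agonist read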;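 also: intracellular calcium rise by fluo-8 fluorescence before TRH EC20 addition; 0% is about no effect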); conditions: TRH receptor agonist cell assay; at 2 µM; active compounds read high
Procedure, shortened: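 Compounds are added by online pintool to dye-loaded TRHR cells while fluorescence is recorded every second. A rise in calcium signal during the agonist read marks activation; a later 10 nM TRH addition (EC20) serves the separate enhancer mode.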

[18] = molecular target: Galactokinase (Homo sapiens) (UniProt P51570); assay: qHTS Validation Assay for Inhibitors of Human Galactokinase (GALK) (AID 493189); also: 0% is about no effect
Procedure, shortened: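 5 nM GALK / 100 uM galactose / 35 uM ATP, 20 mM HEPES pH8.0, 5 mM MgCl2, 60 mM NaCl, 1 mM DTT, 0.01% BSA (final). RT 1 h; Kinase-Glo Plus luminescence.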

[19] = Validation screen for small molecules that induce DNA re-replication in SW480 colon adenocarcinoma cells (AID 504364); also: 0% is about no effect
Procedure, shortened: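 Image-based qHTS: compounds were incubated with SW480 cells for 48 hr, nuclei stained with Hoechst, and per-nucleus fluorescence intensity scanned to flag cells with excess DNA content.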

[20] = molecular target: Ubiquitin carboxyl-terminal hydrolase 1 (Homo sapiens) (UniProt O94782); assay: Inhibitors of USP1/UAF1: Pilot qHTS (AID 504865);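 also: rhodamine fluorescence freed from ubiquitin-rhodamine substrate followed over time; top concentration of the series differs between compounds; % is scaled to controls: 0 for no effect and ±100 for the full control effect; nearly all actives have a fitted effect of over 35% in size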
Procedure, shortened: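 In 50mM HEPES pH 7.8 containing 0.5mM EDTA, 1mM TCEP, 0.1 mg/ml BSA and 0.01% Tween-20, 1nM USP1/UAF1 is exposed to compound for 15 min, then Ub-Rho (150nM final) is added and fluorescence is read over time.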

[21] = molecular target: Luciferin 4-monooxygenase (Photinus pyralis) (UniProt P08659); assay: Biochemical firefly luciferase enzyme assay for NPC (AID 624030);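 also: purified P. pyralis luciferase at 10 nM with luciferin and ATP substrate; 0% = DMSO and -100% = full luciferase inhibition by PTC124 control; nearly all actives have a fitted effect of over 70% in size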
Procedure, shortened: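 Direct inhibition of firefly luciferase enzyme (10 nM final, 50 mM Tris Acetate) assessed by luminescence within 5 minutes. Percent activity scaled between DMSO and PTC124 positive control, with concentration-effect curves classified by fit quality and response.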

[22] = S16 Schwann cell viability assay (CellTiter-Glo assay) (AID 624031);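 also: cellular ATP luminescence as a viability measure; plate controls were DMSO-treated cells for no effect and cell-free wells for full effect; nearly all actives have a fitted effect of over 70% in size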
Procedure, shortened: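 Untransfected S16 rat Schwann cells; compound 24 h, 37 °C/5% CO2; CellTiter-Glo ATP luminescence. % activity vs no-cell wells and DMSO controls (0%); concentration-effect curves classed by r2, response magnitude, activity.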

[23] = S16 Schwann cell PMP22 intronic element firefly luciferase assay (AID 624032);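 also: plate controls were DMSO for no effect and PTC124 positive control mean for full effect; nearly all actives have a fitted effect of over 30% in size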
Procedure, shortened: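 Luciferase reporter of PMP22 intronic-element expression in stably transfected S16 rat Schwann cells, read by ONE-Glo luminescence after 24 h compound exposure at 37 C. Activity scaled between DMSO (0%) and positive-control PTC124; concentration-effect curves quality-classified.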

[24] = S16 Schwann cell PMP22 intronic element beta-lactamase assay (AID 624044; calls by dose curve;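 also: 0% = DMSO and -100% = potassium clavulanate positive control; nearly all actives have a fitted effect of over 15% in size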)
Procedure, shortened: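 Beta-lactamase reporter under a PMP22 intronic regulatory element in stable S16 rat Schwann cells; 24 h compound exposure. 460 nm blue signal normalized between DMSO (0%) and potassium clavulanate, with 535 nm FRET tracking viability; curves classed by r2 and response.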

[25] = qHTS profiling for inhibitors of Plasmodium falciparum proliferation (AID 504749);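 also: 0% = DMSO vehicle and full inhibition = artemisinin control; nearly all actives have a fitted effect of over 60% in size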; conditions: P. falciparum in erythrocytes, SYBR Green DNA, 72 h, at 28.7 µM (top of the series)
Procedure, shortened: (§1)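 SYBR Green fluorescence of parasite DNA, read after lysis and overnight dark incubation, measured growth over 72 h in erythrocyte culture at 0.3% parasitemia and 2.5% hematocrit. Data normalised to DMSO and 0.29 uM artemisinin, with plate-drift correction.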

[26] = tested on: 3D7; assay: as above; conditions: P. falciparum in erythrocytes, SYBR Green DNA, 72 h; series mostly up to 28.7 µM
Procedure, shortened: as §1

[27] = tested on: AS120; assay: as above; conditions: P. falciparum in erythrocytes, SYBR Green DNA, 72 h; series mostly up to 28.7 µM
Procedure, shortened: as §1

[28] = tested on: ATS189; assay: as above; conditions: P. falciparum in erythrocytes, SYBR Green DNA, 72 h; series mostly up to 28.7 µM
Procedure, shortened: as §1

[29] = tested on: ATS95; assay: as above; conditions: P. falciparum in erythrocytes, SYBR Green DNA, 72 h; series mostly up to 28.7 µM
Procedure, shortened: as §1

[30] = tested on: C2A; assay: as above; conditions: P. falciparum in erythrocytes, SYBR Green DNA, 72 h; series mostly up to 28.7 µM
Procedure, shortened: as §1

Sequence of ATP-dependent DNA helicase Q1 (Homo sapiens) (P46063 whole entry, looked up): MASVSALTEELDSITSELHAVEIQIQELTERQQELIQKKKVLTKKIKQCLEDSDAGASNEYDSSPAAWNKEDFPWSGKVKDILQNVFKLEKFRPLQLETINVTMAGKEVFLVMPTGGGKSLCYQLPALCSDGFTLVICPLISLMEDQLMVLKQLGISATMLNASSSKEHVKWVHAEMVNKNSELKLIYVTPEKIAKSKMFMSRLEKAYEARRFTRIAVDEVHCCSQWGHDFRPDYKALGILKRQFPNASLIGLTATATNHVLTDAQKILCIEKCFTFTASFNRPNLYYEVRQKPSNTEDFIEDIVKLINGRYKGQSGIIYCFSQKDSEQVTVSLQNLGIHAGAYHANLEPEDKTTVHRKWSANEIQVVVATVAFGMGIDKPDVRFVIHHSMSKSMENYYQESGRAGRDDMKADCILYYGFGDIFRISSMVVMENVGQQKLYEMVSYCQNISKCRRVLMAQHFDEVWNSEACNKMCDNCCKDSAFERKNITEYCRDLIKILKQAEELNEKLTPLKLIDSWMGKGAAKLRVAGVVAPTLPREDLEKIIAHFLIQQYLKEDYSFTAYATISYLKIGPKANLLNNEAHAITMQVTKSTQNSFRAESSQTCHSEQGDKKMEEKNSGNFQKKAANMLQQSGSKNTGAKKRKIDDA
Sequence of Thyrotropin-releasing hormone receptor (Homo sapiens) (P34981 whole entry, looked up): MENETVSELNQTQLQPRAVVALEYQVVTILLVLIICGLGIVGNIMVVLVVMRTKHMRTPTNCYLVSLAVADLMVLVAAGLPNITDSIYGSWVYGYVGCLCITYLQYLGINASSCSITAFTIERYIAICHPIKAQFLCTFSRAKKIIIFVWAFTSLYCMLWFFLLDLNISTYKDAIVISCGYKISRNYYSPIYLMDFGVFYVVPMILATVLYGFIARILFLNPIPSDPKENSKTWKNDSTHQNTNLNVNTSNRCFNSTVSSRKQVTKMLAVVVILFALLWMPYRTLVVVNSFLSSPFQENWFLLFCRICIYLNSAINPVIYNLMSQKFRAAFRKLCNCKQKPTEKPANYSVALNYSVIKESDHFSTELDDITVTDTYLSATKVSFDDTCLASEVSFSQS
Sequence of DNA repair nuclease/redox regulator APEX1 (Homo sapiens) (P27695 whole entry, looked up): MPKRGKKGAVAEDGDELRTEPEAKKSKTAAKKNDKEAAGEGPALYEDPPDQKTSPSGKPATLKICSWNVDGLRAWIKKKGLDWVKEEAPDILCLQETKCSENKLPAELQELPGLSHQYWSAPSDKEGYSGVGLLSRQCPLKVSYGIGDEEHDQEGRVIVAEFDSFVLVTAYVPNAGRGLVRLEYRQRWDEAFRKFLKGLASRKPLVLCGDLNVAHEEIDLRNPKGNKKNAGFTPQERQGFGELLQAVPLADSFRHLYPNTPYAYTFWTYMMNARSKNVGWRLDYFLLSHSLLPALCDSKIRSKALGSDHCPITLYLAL
Sequence of Transient receptor potential cation channel subfamily V member 1 (Homo sapiens) (Q8NER1 whole entry, looked up): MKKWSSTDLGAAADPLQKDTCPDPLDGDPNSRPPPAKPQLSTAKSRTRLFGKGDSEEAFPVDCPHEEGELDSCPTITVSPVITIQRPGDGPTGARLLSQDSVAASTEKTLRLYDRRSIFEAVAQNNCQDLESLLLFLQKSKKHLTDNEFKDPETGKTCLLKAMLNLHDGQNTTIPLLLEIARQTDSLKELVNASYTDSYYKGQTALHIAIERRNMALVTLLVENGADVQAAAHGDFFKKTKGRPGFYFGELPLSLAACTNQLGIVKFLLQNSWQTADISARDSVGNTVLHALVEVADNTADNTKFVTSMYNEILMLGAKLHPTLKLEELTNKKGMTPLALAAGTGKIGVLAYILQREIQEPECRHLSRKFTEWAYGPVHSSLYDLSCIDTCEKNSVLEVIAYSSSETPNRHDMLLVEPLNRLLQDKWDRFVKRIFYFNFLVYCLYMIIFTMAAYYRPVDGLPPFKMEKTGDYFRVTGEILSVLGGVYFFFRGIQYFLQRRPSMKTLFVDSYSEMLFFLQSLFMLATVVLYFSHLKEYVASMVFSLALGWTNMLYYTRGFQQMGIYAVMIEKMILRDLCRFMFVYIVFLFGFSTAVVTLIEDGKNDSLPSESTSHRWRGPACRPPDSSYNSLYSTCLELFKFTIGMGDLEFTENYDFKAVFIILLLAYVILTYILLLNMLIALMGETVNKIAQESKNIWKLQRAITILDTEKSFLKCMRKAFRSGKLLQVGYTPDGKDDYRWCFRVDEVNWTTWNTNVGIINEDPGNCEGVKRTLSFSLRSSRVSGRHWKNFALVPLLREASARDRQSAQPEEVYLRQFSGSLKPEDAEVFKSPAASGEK
Sequence of M-phase phosphoprotein 8 (Homo sapiens) (Q99549 whole entry, looked up): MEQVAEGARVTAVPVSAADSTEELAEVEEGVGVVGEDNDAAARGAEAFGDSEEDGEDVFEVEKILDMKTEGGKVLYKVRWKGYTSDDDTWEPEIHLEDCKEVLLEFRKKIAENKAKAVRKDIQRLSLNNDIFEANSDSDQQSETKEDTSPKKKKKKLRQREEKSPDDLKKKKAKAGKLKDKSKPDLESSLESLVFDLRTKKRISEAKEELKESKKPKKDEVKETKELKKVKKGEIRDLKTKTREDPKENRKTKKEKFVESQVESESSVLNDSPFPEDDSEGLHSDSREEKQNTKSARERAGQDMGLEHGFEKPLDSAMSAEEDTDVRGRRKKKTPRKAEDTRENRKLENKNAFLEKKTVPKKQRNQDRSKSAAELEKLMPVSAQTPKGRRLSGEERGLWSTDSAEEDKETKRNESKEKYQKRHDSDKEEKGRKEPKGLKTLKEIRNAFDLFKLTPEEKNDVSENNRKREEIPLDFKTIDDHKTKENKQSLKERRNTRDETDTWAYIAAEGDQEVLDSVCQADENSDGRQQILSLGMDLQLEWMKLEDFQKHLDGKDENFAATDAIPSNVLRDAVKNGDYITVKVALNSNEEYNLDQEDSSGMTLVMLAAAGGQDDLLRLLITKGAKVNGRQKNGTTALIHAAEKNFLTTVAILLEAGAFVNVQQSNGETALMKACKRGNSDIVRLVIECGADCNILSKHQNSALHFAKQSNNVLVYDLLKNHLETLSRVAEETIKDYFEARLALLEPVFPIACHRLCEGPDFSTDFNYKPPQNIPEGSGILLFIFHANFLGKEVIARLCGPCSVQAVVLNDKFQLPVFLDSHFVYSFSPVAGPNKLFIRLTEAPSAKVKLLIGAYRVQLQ
Sequence of Ferritin light chain (Equus caballus) (P02791 2-175 limits assumed): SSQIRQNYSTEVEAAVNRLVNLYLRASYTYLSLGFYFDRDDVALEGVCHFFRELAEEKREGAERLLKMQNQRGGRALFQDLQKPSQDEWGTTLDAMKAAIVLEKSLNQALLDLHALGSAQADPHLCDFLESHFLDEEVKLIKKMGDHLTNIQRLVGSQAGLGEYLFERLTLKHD
Sequence of Luciferin 4-monooxygenase (Photinus pyralis) (P08659 whole entry, looked up): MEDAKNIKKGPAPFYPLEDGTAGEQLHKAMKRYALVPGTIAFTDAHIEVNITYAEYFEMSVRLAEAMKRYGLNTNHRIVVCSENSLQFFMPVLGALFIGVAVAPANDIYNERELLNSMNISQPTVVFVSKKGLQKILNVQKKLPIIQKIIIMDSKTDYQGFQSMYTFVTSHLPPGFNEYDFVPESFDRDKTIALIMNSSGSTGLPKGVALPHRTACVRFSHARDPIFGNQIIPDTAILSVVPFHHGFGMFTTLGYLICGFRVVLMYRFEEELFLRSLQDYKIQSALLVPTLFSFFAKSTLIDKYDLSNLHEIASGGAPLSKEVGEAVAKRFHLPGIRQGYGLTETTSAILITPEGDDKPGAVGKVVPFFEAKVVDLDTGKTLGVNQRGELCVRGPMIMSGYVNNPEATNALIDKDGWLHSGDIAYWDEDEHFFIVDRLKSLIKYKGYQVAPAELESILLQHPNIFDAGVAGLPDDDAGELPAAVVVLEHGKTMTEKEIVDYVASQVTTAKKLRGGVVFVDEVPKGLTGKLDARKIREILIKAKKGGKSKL
Sequence of Thyrotropin receptor (Homo sapiens) (P16473 whole entry, looked up): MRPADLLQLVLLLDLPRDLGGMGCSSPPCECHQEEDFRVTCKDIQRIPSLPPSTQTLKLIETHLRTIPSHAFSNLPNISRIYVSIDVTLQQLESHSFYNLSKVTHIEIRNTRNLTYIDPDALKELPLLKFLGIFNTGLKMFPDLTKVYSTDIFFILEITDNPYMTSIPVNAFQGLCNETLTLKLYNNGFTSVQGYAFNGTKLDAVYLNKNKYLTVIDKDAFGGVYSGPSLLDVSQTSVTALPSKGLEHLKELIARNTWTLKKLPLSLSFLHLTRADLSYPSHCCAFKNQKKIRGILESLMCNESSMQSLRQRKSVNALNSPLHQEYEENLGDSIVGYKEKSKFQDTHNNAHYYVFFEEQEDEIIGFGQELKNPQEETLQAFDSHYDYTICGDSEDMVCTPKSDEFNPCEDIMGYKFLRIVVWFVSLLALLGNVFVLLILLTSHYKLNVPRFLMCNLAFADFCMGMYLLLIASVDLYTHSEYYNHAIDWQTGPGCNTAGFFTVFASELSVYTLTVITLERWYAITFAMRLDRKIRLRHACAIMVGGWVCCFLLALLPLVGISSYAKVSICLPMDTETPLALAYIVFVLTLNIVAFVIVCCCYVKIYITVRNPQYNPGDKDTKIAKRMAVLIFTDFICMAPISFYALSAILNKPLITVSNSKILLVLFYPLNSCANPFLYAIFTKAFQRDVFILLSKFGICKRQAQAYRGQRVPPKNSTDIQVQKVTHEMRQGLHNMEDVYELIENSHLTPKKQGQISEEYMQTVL
Sequence of Galactokinase (Homo sapiens) (P51570 whole entry, looked up): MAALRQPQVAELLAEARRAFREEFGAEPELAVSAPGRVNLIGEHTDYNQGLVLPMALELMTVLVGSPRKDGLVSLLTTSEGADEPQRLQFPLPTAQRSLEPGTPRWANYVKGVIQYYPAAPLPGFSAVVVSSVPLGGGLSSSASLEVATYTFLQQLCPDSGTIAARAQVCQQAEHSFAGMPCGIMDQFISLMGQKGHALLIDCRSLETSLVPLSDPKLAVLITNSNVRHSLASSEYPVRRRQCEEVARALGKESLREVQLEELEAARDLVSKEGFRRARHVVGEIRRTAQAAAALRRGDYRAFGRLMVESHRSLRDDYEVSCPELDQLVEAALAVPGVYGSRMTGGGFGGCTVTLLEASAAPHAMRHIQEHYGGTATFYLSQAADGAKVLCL

COc1cc2c(cc1OC)C(c1ccccc1)CN(C)CC2 (stereo unspecified)
active: Potency [5] 14.1 µM | Potency [6] 7.94 µM
inactive: outcome [1] | Potency [2] | Potency [3] | outcome [4] | outcome [7] | outcome [8] | Potency [9] | outcome [10] | Potency [11] | Potency [12] | Potency [13] | outcome [14] | outcome [15] | outcome [16] | activation [17] 1.81% | outcome [18] | outcome [19] | Potency [20] | Potency [21] | outcome [22] | Potency [23] | outcome [24] | activity, negative = inhibition ([25]; parasite line A) -10.7% | activity, negative = inhibition ([25]; parasite line B) -13.2% | Potency [26] | Potency [27] | Potency [28] | Potency [29] | Potency [30]
